Assay results reported in PubChem BioAssay (NCATS).
Values joined by “and” are separate entries in the source; they are usually repeats but may differ in a detail not shown here. Equal values may be shown once. Inconclusive results are not listed. Active and inactive are the calls of the source. Calls come from the whole dose curve; as a rule, active = well fitted inhibition curve with a large enough effect in the signal ratio, with a control signal flat (not every such curve was filed as active); inconclusive = small, poorly fitted or top-dose-only effect, or effect the other way, or a change in a side signal; inactive = no such curve, though single readings can be large or run the other way; the % refers to the signal ratio. Numbered stars: 1 amine (or outer) side, 2 acyl side, 3 side chain; on linkers, the order of the positions; unused ones are H or OH. Bridge positions count the residues as written; N and C are the ends. Square brackets hold non-standard residues; d marks the D form. Peptide text beside a SMILES is read from it. I, II: the chains in the order shown. Actinocin(9to1) = Cc1c2oc3c(C)ccc(C(=O)[*:1])c3nc-2c(C(=O)[*:2])c(N)c1=O; NMeV = CN[C@H](C(=O)O)C(C)C; Sar = CNCC(=O)O

System: not listed separately
Experiment: qHTS assay for small molecule antagonists of retinoid X receptor alpha signaling (AID 588546)
Conditions: HEK293T RXRa-UAS-bla, beta-lactamase ratio, antagonist mode; measured here: W530 green channel, cytotoxicity proxy
Summary of the method: (§1)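 Beta-lactamase reporter inhibition, read as CCF4 fluorescence ratio (ex 405, em 460/530 nm) after 2 h at RT. HEK293T UAS-bla cells, 2500/well, were stimulated with 9-cis-RA at 500 or 100 nM final alongside test compound for 18 h at 37 C.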
% is set by controls: 0 for no effect and ±100 for the full control effect; potency is the fitted concentration of half-maximal effect.

SMILES	max response
Nc1ccc(C(=O)O)cc1	14.8%
CN(C)C(=S)SC(=S)N(C)C	5.78%
COc1cccc2c1C(=O)c1c(O)c3c(c(O)c1C2=O)C[C@@](O)(C(=O)CO)C[C@@H]3O[C@H]1C[C@H](N)[C@H](O)[C@H](C)O1	-19.8%

Target: Retinoic acid receptor RXR-alpha (Homo sapiens) (UniProt P19793)
Sequence (P19793 whole entry, looked up): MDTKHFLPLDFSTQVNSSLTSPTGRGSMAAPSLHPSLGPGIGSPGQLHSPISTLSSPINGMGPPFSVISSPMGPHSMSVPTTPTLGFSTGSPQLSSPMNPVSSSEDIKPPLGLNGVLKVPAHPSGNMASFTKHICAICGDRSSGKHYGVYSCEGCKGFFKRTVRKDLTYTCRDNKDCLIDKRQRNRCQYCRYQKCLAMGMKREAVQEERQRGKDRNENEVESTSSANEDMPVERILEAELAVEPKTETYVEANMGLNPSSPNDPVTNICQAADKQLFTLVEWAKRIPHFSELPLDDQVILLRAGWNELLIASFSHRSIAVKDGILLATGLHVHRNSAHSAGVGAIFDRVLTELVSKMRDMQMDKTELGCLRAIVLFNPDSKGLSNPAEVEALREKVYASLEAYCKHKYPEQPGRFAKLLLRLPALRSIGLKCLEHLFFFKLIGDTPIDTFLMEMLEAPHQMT
Experiment: as above
Conditions: HEK293T RXRa-UAS-bla, beta-lactamase ratio, antagonist mode
Summary of the method: as §1

SMILES	max response	Potency
CC(O)(P(=O)(O)O)P(=O)(O)O	-16.3% (inactive)	
CCCCCCc1ccc(O)cc1O	-14.1% (inactive) and -8.39% (inactive)	
C[C@H]1C[C@H]2[C@@H]3CCC4=CC(=O)C=C[C@]4(C)[C@@]3(Cl)[C@@H](O)C[C@]2(C)[C@@]1(O)C(=O)CO	-25.7% (inactive)	
COc1cccc2c1C(=O)c1c(O)c3c(c(O)c1C2=O)C[C@@](O)(C(C)=O)C[C@@H]3O[C@H]1C[C@H](N)[C@H](O)[C@H](C)O1		5.62 µM (active)
NC(=NCCCCCCN=C(N)/N=C(\N)Nc1ccc(Cl)cc1)/N=C(\N)Nc1ccc(Cl)cc1		39.8 µM (active)
C=CCc1ccc(O)c(OC)c1	-1.42% (inactive) and -1.33% (inactive)	
Cc1cc(=O)n(-c2ccccc2)n1C	0.0131% (inactive)	
Oc1c(Cl)cc(Cl)cc1Sc1cc(Cl)cc(Cl)c1O		25.1 µM (active)
Cc1c2oc3c(C)ccc(C(=O)N[C@@H]4C(=O)N[C@H](C(C)C)C(=O)N5CCC[C@H]5C(=O)N(C)CC(=O)N(C)[C@@H](C(C)C)C(=O)O[C@@H]4C)c3nc-2c(C(=O)N[C@@H]2C(=O)N[C@H](C(C)C)C(=O)N3CCC[C@H]3C(=O)N(C)CC(=O)N(C)[C@@H](C(C)C)C(=O)O[C@@H]2C)c(N)c1=O (I: T[dV]P[Sar][NMeV] / II: T[dV]P[Sar][NMeV]; ester I:1-I:C, II:1-II:C; linker I:N-II:N via Actinocin(9to1))		31.6 nM (active) and 14.1 nM (active)
